Results on 93 compounds are retold here after PubChem BioAssay AID1304 (The Scripps Research Institute Molecular Screening Center, 2008).

Molecules are shown by their SMILES. Among all 220,000 compounds or so, about 800 (0.36%) were called active. Shown is part of a subset that was picked to be rich in actives. Unmarked numbers belong to inactive results. Cut-off read from the data, not from the text of the source: active = activation above about 33% (passing the limit was not always enough); inactive = the rest.

Neuropeptide Y receptor type 1 (Homo sapiens), sequence (P25929 whole entry, looked up): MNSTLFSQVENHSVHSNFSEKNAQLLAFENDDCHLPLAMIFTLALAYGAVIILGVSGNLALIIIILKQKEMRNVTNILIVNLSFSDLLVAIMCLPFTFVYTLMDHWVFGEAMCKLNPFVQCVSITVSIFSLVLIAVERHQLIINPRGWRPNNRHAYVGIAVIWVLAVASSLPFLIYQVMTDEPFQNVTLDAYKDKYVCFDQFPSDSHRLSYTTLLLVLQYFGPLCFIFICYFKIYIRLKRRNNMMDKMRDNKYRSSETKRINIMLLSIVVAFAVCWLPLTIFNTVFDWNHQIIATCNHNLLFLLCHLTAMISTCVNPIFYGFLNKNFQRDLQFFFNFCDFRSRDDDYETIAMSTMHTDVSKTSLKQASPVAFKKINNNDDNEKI

The assay concerns the target Neuropeptide Y receptor type 1 (Homo sapiens) (UniProt P25929). The assay can be described thus: NPY-Y1 receptor potentiators or agonists, primary screen, cell-based (AID 1304).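 Note: cells stimulated with NPY at EC10 then isoproterenol at EC100; 0% = low agonist plus stimulus and 100% = saturating agonist plus stimulus.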 The following applies: NPY-Y1 expressing cells, potentiator/agonist activation; at 3.6 µM; hits give high values.
As to `OC(COc1cccc2ccccc12)CN1CCN(c2ccccn2)CC1` (stereo not drawn), the activation is 50.8% (active). As for `Cc1cc(-c2nnc(CCC(=O)NC(c3ccccc3)c3ccccc3)o2)no1`, the figure is -1.1%; as for `COC(=O)c1ccc(COC(=O)c2cnccn2)cc1`, -11.9%; as for `Nc1c(-c2cccc(Cl)c2)cnn1-c1cccc([N+](=O)[O-])c1`, 43.2%. For the compound `CC(=O)Nc1ccc(S(=O)(=O)NCCc2ccccc2)cc1`, the activation is -20.2%.

Turning to `CC(C)NC(=O)c1ccc(Sc2ccccc2)c([N+](=O)[O-])c1`, the activation was 4.46%. On to `O=C(Nc1ccccc1C(F)(F)F)c1cc(-c2ccc(O)cc2)on1`, for which the activation was 42.6% (active). Regarding `Cc1ccc(C)c(NC(=O)CSc2nc3c(oc4ccccc43)c(=O)n2-c2ccccc2)c1`, the activation was -11.9%.

For the compound `COC(=O)c1sc(-c2ccc(C(C)(C)C)cc2)cc1NC(=O)/C=C/C(=O)O`, the activation is 51.4% (active). On to `CC(C)(C)NC(=O)COc1ccc(CNc2ccc3[nH]c(=O)[nH]c3c2)cc1`, for which the activation was 2.35%. In the case of `Cc1ccc(NC(=O)Nc2cccc(C(F)(F)F)c2)nc1`, the activation is 1.1%. In the case of `O=C(NCc1ccccc1)C1=C[C@@H](c2ccc(C(F)(F)F)cc2)C[C@@H](OCc2ccc(CO)cc2)O1`, the activation is -2.07%. As to `COc1cc(C(=O)Nc2cc(C(F)(F)F)ccc2N2CCOCC2)ccc1O`, the activation was -20.3%. On to `O=C(CN1CCN(c2ccc(O)cc2)CC1)Nc1cc(S(=O)(=O)N2CCOCC2)ccc1Cl`, for which the activation was -5.24%. Take `Cc1ccc(-c2ccc(/C=C(\C#N)C(N)=S)o2)c([N+](=O)[O-])c1`: the activation is 8.63%. Consider `CCOC(=O)c1cnc2ccc(F)cc2c1Nc1ccc2c(c1)OCCO2`, for which the activation was -7.89%. Turning to `CN(C)Cc1c(O)ccc2occ(C(O)c3ccccc3)c12` (stereo not drawn), the activation was 105% (active). As for `Cc1ccc(OCC(=O)c2cc(C)n(Cc3ccco3)c2C)c([N+](=O)[O-])n1`, the figure is 1.91%; as for `CC(C)OP(=O)(OC(C)C)C(Nc1ccccc1)c1cccc([N+](=O)[O-])c1` (stereo not drawn), 6.2%. The figure for `S=c1[nH]nc(-c2cc(-c3ccccc3)n[nH]2)n1/N=C/c1c2ccccc2cc2ccccc12` is 6.62%; for `CCOC(=O)CN(C(=O)COc1nc(-c2ccccc2)cc(C)c1C#N)c1ccc(F)cc1` it is -29.2%; for `CC1CCN(C2=NC(=O)/C(=C/c3cn[nH]c3-c3ccccc3)S2)CC1` it is 1.73%. With `COc1ccccc1C(c1nnnn1CC1CCCO1)N1CCN(c2ccccc2)CC1` (stereo not drawn), the activation is 12.6%. For `CC(CCc1ccccc1)NCC(O)c1cccc([N+](=O)[O-])c1` (stereo not drawn), the activation is 107% (active). Regarding `Cc1ccc(NC(=O)/C(=C/c2ccc([N+](=O)[O-])cc2)NC(=O)c2ccccc2)cc1`, the activation was 30.3%.

Take `CCc1cc(-c2n[nH]c(=S)n2CC(C)C)cs1`: the activation is -23.7%. Regarding `CCC(C)Cn1c(O)cc2nn(-c3nc4ccccc4s3)c(=O)c-2c1C` (stereo not drawn), the activation is 13.9%.

As for `COCCNC(=O)/C(C#N)=C/c1nc(N(C)C)n(-c2ccc(F)cc2)c1Cl`, the activation is 0.95%.

Regarding `COCCCNC(NC(=O)c1ccc(OC)cc1)C(Cl)(Cl)Cl` (stereo not drawn), the activation was 15.6%. With `O=c1c(-c2ccccc2)coc2cc(O)ccc12`, the activation is 2.99%. For the compound `CCCCCCCCCCCCN1C(=O)CSC1c1cccnc1` (stereo not drawn), the activation is 5.01%. `Cc1coc2c(O)cc3c(c12)OC1(N2CCCCC2)C(=O)NCCCC31` (stereo not drawn): the activation was 90.8% (active).

Consider `CCn1c2ccccc2c2cc(NC(=O)Nc3ccc([N+](=O)[O-])cc3C)ccc21`, for which the activation is 45.6% (active). As for `Cc1nnc(SC(C(=O)c2ccccc2)c2ccccc2)[nH]c1=O` (stereo not drawn), the activation is -19.4%. The figure for `CN1C(=O)c2ccccc2C(C(=O)NCCCN2CCCC2)C1c1c[nH]c2ccccc12` (stereo not drawn) is 51.1% (active); for `CC(=O)N1CC[n+]2c(-c3ccc([N+](=O)[O-])cc3)csc21` it is 13.5%; for `Cc1nn2c(NCCN(C)C)c3c(nc2c1-c1ccccc1)CCC3` it is 22.6%. `CCOC(=O)c1[nH]ncc1CN1CCCC(C(=O)c2ccc(OC)cc2C)C1` (stereo not drawn): the activation is -0.54%. Turning to `COCCCNC(=S)N1CCCC(c2nc3cc(C)c(C)cc3[nH]2)C1` (stereo not drawn), the activation is 8.07%.

In the case of `C/C(Cc1ccccc1)=N\NC(=O)CNC(=O)c1ccccc1Cl`, the activation is -3%.

Turning to `Cc1nnc(SCC2=C(C(=O)O)N3C(=O)C(NC(=O)Cn4nc(C)c(Cl)c4C)C3SC2)s1` (stereo not drawn), the activation is -9.62%.

`Cc1noc(COc2ccccc2OCC(O)CNC(C)(C)C)n1` (stereo not drawn): the activation is 111% (active). The figure for `CC1(C)CC(=O)C=C(N2CCOCC2)C1` is 11.6%; for `Cc1ccc(C)c(Cn2cnc3c(oc4ccccc43)c2=O)c1` it is -12.5%; for `CCCOCC(O)CC(CC)C(=O)NNC(=S)Nc1ccccc1` (stereo not drawn) it is -8.03%.

Take `Cc1cnc(C(=O)OCC(=O)N2CCc3ccccc32)cn1`: the activation was -19.3%. Take `Cc1cc(C)nc(NC(=O)Nc2ccccc2C(F)(F)F)n1`: the activation is -11.5%. As for `COc1ccc(/C=N/NC(=O)Nc2ccc3nsnc3c2)c(OC)c1`, the activation is 7.9%.

For `COC(=O)c1ccc(NC(=O)Nc2ccc(C)cc2)cc1`, the activation was 101% (active).

Turning to `O=[N+]([O-])c1ccc(N2CCN(CC(O)COc3ccccc3)CC2)cc1` (stereo not drawn), the activation was 20.4%. Turning to `COC(=O)C1=C(C(=O)OC)C2(OC1c1ccc(Br)cc1)C(=O)c1ccccc1C2=O` (stereo not drawn), the activation is 2.63%. For `COc1ccc(C2c3[nH]c4ccccc4c3CCN2CCCn2cccn2)cc1C` (stereo not drawn), the activation is -23.6%.

Regarding `O=C(/C=C/c1ccc(OCc2c(F)cccc2Cl)cc1)N1CCOCC1`, the activation is -15.1%.

Regarding `OCC1(CCc2ccccc2)CCN(Cc2ccc3nsnc3c2)CC1`, the activation was -0.79%. The figure for `Cc1ccn(-c2cccc(-n3ccc(C)n3)n2)n1` is -27.2%; for `CC(C)(C)CC(C)(C)NCC(O)COCCOc1ccc(Br)cc1` (stereo not drawn) it is -16.3%; for `COc1ccc(C(=O)NCC(=O)N/N=C/c2ccc([N+](=O)[O-])s2)cc1OC` it is 6.89%. The figure for `O=C(Nc1ccc2c(c1)CCC2)c1cccc(S(=O)(=O)N2CCN(c3ccc(F)cc3)CC2)c1` is 24.4%. With `CS(=O)(=O)n1nc(-c2ccco2)nc1N`, the activation was -9.25%. Regarding `CCCCNC(=O)Nc1c(C)cc(SC#N)cc1C`, the activation is -6.72%.

For `Fc1ccc(-c2csc(-c3ccc(C4SCCS4)cc3)n2)cc1F`, the activation is -5.29%.

Turning to `CN(C)NC(=O)C(NC(=O)c1ccc(N)cc1)C12CC3CC(CC(C3)C1)C2` (stereo not drawn), the activation is 5.39%.

Take `CSc1nc(-c2ccco2)nn1C(=O)c1ccccc1Cl`: the activation was 56.1% (active).

For `Clc1ccc(C2=CSC3=Nc4cccc5cccc(c45)N23)cc1`, the activation is -26.6%. In the case of `Nc1nc(SCC(=O)NNc2c(Cl)cc(Cl)cc2Cl)n[nH]1`, the activation is 3.91%.

With `CC(=O)Nc1ccc(NC(=O)C(C)n2c3ccccc3c3nc(=O)cc(C)n32)cc1` (stereo not drawn), the activation was -7.92%. Turning to `CCNS(=O)(=O)c1ccc(NC(=O)Nc2cccc(C(F)(F)F)c2)cc1`, the activation was 47.1% (active). As to `O=S1(=O)C=C(SCCN2CCCC2)c2ccccc21`, the activation is 19%. The figure for `O=C(CCCN1C(=O)c2ccccc2C1=O)Oc1ccc(Cl)cc1` is -9.31%; for `O=C(Nc1ccc2c(c1)CCC2)c1cccc(S(=O)(=O)Nc2ccccc2Cl)c1` it is 54.9% (active). Consider `COCCn1nnnc1C(c1ccccc1Cl)N1CCN(c2ccccc2OC)CC1` (stereo not drawn), for which the activation was 89.3% (active). For the compound `COC(=O)c1c(C(=O)OC)c2n(c1C)CCS2`, the activation was -0.93%. Consider `CCOC(=O)CCCNC(=O)COC(=O)/C=C/c1ccc2c(c1)OCO2`, for which the activation was -7.21%. Turning to `O=C(CSc1nnc(-c2ccncc2)n1-c1ccc(Cl)cc1)Nc1ccc(C(=O)O)cc1`, the activation is -5%. As to `CCS(=O)(=O)N1CCN(C(=O)c2cccs2)CC1`, the activation is 3.05%.

For `CC(=O)NC(=S)NNC(=O)c1ccc(Br)cc1`, the activation was -6.38%. `Nc1nc(O)c(CC(=O)O)s1`: the activation was -3.67%. In the case of `CC(=O)c1ccc(-c2nnc(CCC(=O)N(C)Cc3cnc4ccccn34)o2)s1`, the activation is 10.1%. For the compound `S=C(NCc1ccc2c(c1)OCO2)NCc1ccco1`, the activation was -4.25%. As for `Cc1cccc(OCC(O)CN2CCN(CCN3C(=O)c4cccc5cccc(c45)C3=O)CC2)c1C` (stereo not drawn), the figure is 38.1% (active); as for `Cc1ccc(C(=O)Nc2nnc(-c3cccs3)s2)cc1C`, 19.3%. Consider `C#CCOCCOCCOCCNc1nc(N2CCN(C(=O)C(Cc3ccc(O)cc3)n3cc(C(N)CC(C)C)nn3)CC2)nc(N2CCN(C(=O)C(Cc3ccc(O)cc3)n3cc(C(N)C(C)CC)nn3)CC2)n1` (stereo not drawn), for which the activation is 11.7%. For the compound `Cc1nccn1CC(=O)N/N=C/c1ccc(O)c(O)c1`, the activation was 2.53%. As to `C/C(=N\NC(=O)c1ccc(CSc2nc(C)cc(C)n2)cc1)C1CCCCC1`, the activation is 1.93%. Take `O=C(Nc1ccccc1)Nc1ccc(C(F)(F)F)cn1`: the activation was 5.1%. As for `Cc1c(CN2CCCCC2)c(O)n(CCO)c(=O)c1C#N`, the figure is 10.5%; as for `O=C(Nc1ccccc1)C1CC(=O)n2c(nc3ccccc32)N1` (stereo not drawn), 16.2%. As to `Cc1cc([N+](=O)[O-])c(NC2CCCCC2)c([N+](=O)[O-])c1`, the activation was -19.9%. Turning to `O=C(NCCCNc1ccc([N+](=O)[O-])cc1Cl)c1ccccc1F`, the activation was -0.79%.

Turning to `Cc1ccccc1Nc1c(-c2ccccc2)nc2ncccn12`, the activation is 46.3%. The figure for `CC(O)CNCCOc1cccc(Oc2ccccc2)c1` (stereo not drawn) is -10%; for `Cc1cccc(C)c1OCC(O)CN1CCCCC1` (stereo not drawn) it is 1.8%. As to `Nc1nc(SCc2ccc([N+](=O)[O-])cc2)c2ncn(C3OC(CO)C(O)C3O)c2n1` (stereo not drawn), the activation is -25.4%.
